Test results: PubChem BioAssay (Tox21)
Records with an inconclusive call do not appear. The source made the active and inactive calls. Unless noted, calls come from the whole dose curve.

How the values were obtained:
[1] = Nuclear factor erythroid 2-related factor 2/antioxidant responsive element (Nrf2/ARE) small molecule agonists: qHTS cell viability counter screen in human keratinocytes (AID 1919968; active = well fitted curve in the direction sought with a large enough effect in the repeat runs; an effect the other way counts as inactive or inconclusive; note: nearly all actives have a fitted effect of over 55% in size); details: KeratinoSens HaCaT ARE cells viability, CellTiter-Fluor, 24 h; series mostly up to 92.4 µM
Procedure, shortened: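 Parallel cytotoxicity read: KeratinoSens HaCaT cells, compound treatment 23 h, viability by CellTiter-Fluor fluorescence 1 h post-reagent.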

[2] = Nuclear factor erythroid 2-related factor 2/antioxidant responsive element (Nrf2/ARE) small molecule agonists: luciferase reporter gene qHTS assay in human keratinocytes (AID 1919969); details: KeratinoSens HaCaT ARE-luciferase, luminescence, 24 h; series mostly up to 92.4 µM; note: nearly all actives have a fitted effect of over 35% in size; note: potency is the fitted concentration of half-maximal effect
[3] = molecular target: Gonadotropin-releasing hormone receptor (Homo sapiens) (UniProt P30968); experiment: Human gonadotropin-releasing hormone receptor (GnRHR) small molecule agonists, calcium flux assay in GnRHR-HEK293 cells (AID 1920063); details: calcium flux fluorescence, agonist mode; series mostly up to 57.6 µM; note: nearly all actives have a fitted effect of over 35% in size
Procedure, shortened: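 Calcium flux, agonist mode, human GnRHR stably integrated in HEK293; dye 1 h at 37 C before compound; Ex/Em=480/540 kinetic read, 3 min; 15 concentrations, triplicate.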

[4] = molecular target: KiSS-1 receptor (Homo sapiens) (UniProt Q969F8); experiment: Human kisspeptin (KISS1R) small molecule agonists, calcium flux assay in KISS1R-HEK293 cells (AID 1920064; active = well fitted curve in the direction sought with a large enough effect in the repeat runs; an effect the other way counts as inactive or inconclusive); details: KISS1R-HEK293, calcium flux fluorescence, agonist; series mostly up to 76.8 µM
Procedure, shortened: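 Triplicate 15-concentration series were applied to dye-loaded human KISS1R HEK293 cells, and agonist-evoked calcium fluorescence was captured for 3 min.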

[5] = G protein-coupled receptor (GPCR) small molecule agonists, calcium flux assay: HEK293 wild type cell line counter screen (AID 1920065); details: HEK293 WT calcium flux, fluorescence, agonist mode; series mostly up to 57.6 µM
Procedure, shortened: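 Non-specific calcium responders were flagged by adding DMSO-dissolved compounds to dye-loaded cells and reading 480/540 nm fluorescence each second for 3 min; ATP served as positive control.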

[6] = p53 small molecule agonists, cell-based qHTS assay with human liver microsomes: qHTS cell viability counter screen (AID 1963579); details: p53RE-bla HCT-116 viability, ATP luminescence, 16 h, HLM; series mostly up to 66 µM; note: nearly all actives have a fitted effect of over 45% in size
Procedure, shortened: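 Metabolic activation used human liver microsomes and NADPH, both 0.5 mg/mL final, over 16 hours at 37 C on p53RE-bla cells (4,000/well). Cytotoxicity measured by CellTiter-Glo luminescence, 30 min at room temperature.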

[7] = p53 small molecule agonists, cell-based qHTS assay with rat liver microsomes: qHTS cell viability counter screen (AID 1963580); details: p53RE-bla HCT-116 + rat microsomes, ATP viability, 16 h; series mostly up to 66 µM; note: nearly all actives have a fitted effect of over 45% in size
Procedure, shortened: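 Luminescent ATP readout (CellTiter-Glo, 30 min at room temperature) reports viability of p53RE-bla HCT-116 cells after 16 h at 37 C with test compounds under metabolic activation by rat liver microsomes and NADPH at 0.5 mg/mL final each.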

[8] = p53 small molecule agonists, cell-based qHTS assay: qHTS cell viability counter screen (AID 1963581); details: p53RE-bla HCT-116 viability, ATP luminescence, 16 h; series mostly up to 66 µM; note: nearly all actives have a fitted effect of over 45% in size
Procedure, shortened: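 Multiplexed with the reporter read, a CellTiter-Glo step (30 min, room temperature) gauges ATP-based viability of HCT-116 p53RE-bla cells after 16 h compound incubation at 37 C.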

[9] = molecular target: 5-hydroxytryptamine receptor 2A (Homo sapiens) (UniProt P28223); experiment: 5-hydroxytryptamine receptor 2A (HTR2A) small molecule antagonists, cell-based qHTS assay (AID 1963586); details: HTR2A-CHO cells, DOI-induced calcium flux, fluorescence; series mostly up to 61.5 µM; note: nearly all actives have a fitted effect of over 45% in size; note: potency is the fitted concentration of half-maximal effect
Procedure, shortened: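 CHO cells stably expressing human HTR2A were plated for 18 h at 37 C, then loaded with calcium dye for 1 h. Compounds were preincubated 5 min at room temperature before DOI (4 nM solution) was added. Kinetic fluorescence was read for 3 min.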

[10] = molecular target: 5-hydroxytryptamine receptor 2A (Homo sapiens) (UniProt P28223); experiment: 5-hydroxytryptamine receptor 2A (HTR2A) small molecule agonists, cell-based qHTS assay (AID 1963587); details: HTR2A-CHO cells, calcium flux fluorescence, agonist mode; series mostly up to 76.8 µM; note: nearly all actives have a fitted effect of over 30% in size; note: potency is the fitted concentration of half-maximal effect
Procedure, shortened: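 HTR2A-CHO cells, plated 18 h at 37 C/5% CO2, dye-loaded 1 h at 37 C; compounds in DMSO added by pin tool (agonist mode). Intracellular calcium flux read as kinetic fluorescence on FDSS over 2 min at 1 s intervals.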

[11] = molecular target: Muscarinic acetylcholine receptor M1 (Homo sapiens) (UniProt P11229); experiment: Cholinergic receptor muscarinic 1 (CHRM1) small molecule antagonists, cell-based qHTS assay (AID 1963588); details: CHRM1-CHO antagonist mode, calcium flux fluorescence; series mostly up to 61.5 µM; note: nearly all actives have a fitted effect of over 40% in size; note: potency is the fitted concentration of half-maximal effect
Procedure, shortened: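 Compounds were tested at 15 concentrations in three independent runs. Dye-loaded CHRM1-CHO cells were exposed 5 min at room temperature before stimulation by acetylcholine added at 50nM. Intracellular calcium was read kinetically on FDSS for 3 min.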

[12] = molecular target: Muscarinic acetylcholine receptor M1 (Homo sapiens) (UniProt P11229); experiment: Cholinergic receptor muscarinic 1 (CHRM1) small molecule agonists, cell-based qHTS assay (AID 1963589); details: CHRM1-CHO cells, agonist mode, calcium flux fluorescence; series mostly up to 76.8 µM; note: nearly all actives have a fitted effect of over 35% in size
Procedure, shortened: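 qHTS, 15-point titration, 3 independent runs: compounds pin-transferred onto dye-loaded CHRM1-CHO cells (human M1), calcium fluorescence followed every second to detect agonism.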

[13] = cAMP Responsive Elements (CRE) small molecule agonists, cell-based qHTS assay (AID 1963590); details: CRE-bla HEK293T, beta-lactamase FRET ratio, 3 h; series mostly up to 92.4 µM
Procedure, shortened: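 Quantitative HTS for CRE agonists: HEK 293T CRE-bla cells, overnight plating, 3 h compound incubation at 37 C/5% CO2, then 2 h room-temperature LiveBLAzer B/G FRET substrate loading.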

[14] = molecular target: Beta-2 adrenergic receptor (Homo sapiens) (UniProt P07550); experiment: Adrenergic beta2 receptor (ADRB2) small molecule antagonists, cell-based qHTS assay (AID 1963592); details: CHO-ADRB2 cells, isoproterenol-stimulated cAMP HTRF ratio, 0.5 h; series mostly up to 92.4 µM; note: nearly all actives have a fitted effect of over 50% in size; note: potency is the fitted concentration of half-maximal effect
Procedure, shortened: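 Assay format: CHO-ADRB2 cells, 18-20hr seeding at 37C/5% CO2, then compound plus 1nM isoproterenol agonist mix for 0.5hr RT. Homogeneous time-resolved fluorescence cAMP detection after 1hr, expressed as 665/615 nm ratio.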

[15] = molecular target: Beta-2 adrenergic receptor (Homo sapiens) (UniProt P07550); experiment: Adrenergic beta2 receptor (ADRB2) small molecule agonists, cell-based qHTS assay (AID 1963593); details: CHO-ADRB2 cells, cAMP HTRF, 30 min; series mostly up to 92.4 µM;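 note: CHO cells stably overexpressing human ADRB2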
Procedure, shortened: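 CHO cells stably over-expressing ADRB2 were plated overnight at 37C, then dosed with compounds plus a stimulation mix containing 100uM IBMX and 25uM Ro-20-1724 for 0.5hr at room temperature. cAMP was measured by HTRF competition, 1hr.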

[16] = molecular target: D(2) dopamine receptor (Homo sapiens) (UniProt P14416); experiment: Dopamine D2 receptor (DRD2) small molecule agonists, cell-based qHTS assay (AID 1963594); details: HEK293-DRD2 cAMP HTRF, agonist mode, 30 min; series mostly up to 92.4 µM; note: nearly all actives have a fitted effect of over 35% in size
Procedure, shortened: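 HEK293 cells stably expressing DRD2 were cultured 24 h at 37 C, then given Ro20-1724 (0.1 mM final) and compounds for 10 min at room temperature. NKH477 (200nM) was then added for 30 min. cAMP was read by HTRF.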

[17] = molecular target: D(2) dopamine receptor (Homo sapiens) (UniProt P14416); experiment: Dopamine D2 receptor (DRD2) small molecule antagonists, cell-based qHTS assay (AID 1963595; active = well fitted inhibition curve with a large enough effect in the signal ratio in the repeat runs, with a control signal flat; the % refers to the signal ratio); details: HEK293-DRD2 cAMP HTRF antagonist mode; series mostly up to 92.4 µM
Procedure, shortened: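 Antagonism was scored as restored cAMP in HEK293-DRD2 cells. These cells were stimulated with 200 nM NKH477 and 12 nM quinpirole for 30 min at room temperature, in the presence of 0.1 mM Ro20-1724.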

[18] = cAMP Responsive Elements (CRE) small molecule antagonists, cell-based qHTS assay (AID 1963591; active = well fitted inhibition curve with a large enough effect in the signal ratio in the repeat runs, not every such curve was filed as active; the % refers to the signal ratio); details: CRE-bla HEK293T, beta-lactamase FRET ratio; series mostly up to 92.4 µM
Procedure, shortened: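 Fluorescence intensity from cleaved LiveBLAzer B/G substrate (2 h, room temperature) quantified CRE-bla activity in HEK 293T cells exposed 3 h to compound with 0.25 uM final NKH477.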

Measured: Potency

KiSS-1 receptor (Homo sapiens), sequence (Q969F8 whole entry, looked up): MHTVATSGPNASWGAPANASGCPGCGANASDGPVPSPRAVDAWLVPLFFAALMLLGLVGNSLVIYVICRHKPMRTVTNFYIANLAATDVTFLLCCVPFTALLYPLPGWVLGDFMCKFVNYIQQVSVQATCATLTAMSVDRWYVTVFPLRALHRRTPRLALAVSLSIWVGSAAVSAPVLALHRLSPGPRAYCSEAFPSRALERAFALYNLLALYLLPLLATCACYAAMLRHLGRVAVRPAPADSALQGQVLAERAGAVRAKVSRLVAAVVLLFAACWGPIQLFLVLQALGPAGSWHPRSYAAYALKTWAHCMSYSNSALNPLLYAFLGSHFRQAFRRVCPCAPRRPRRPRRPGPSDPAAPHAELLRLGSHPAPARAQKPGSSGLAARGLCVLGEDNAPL
5-hydroxytryptamine receptor 2A (Homo sapiens), sequence (P28223 whole entry, looked up): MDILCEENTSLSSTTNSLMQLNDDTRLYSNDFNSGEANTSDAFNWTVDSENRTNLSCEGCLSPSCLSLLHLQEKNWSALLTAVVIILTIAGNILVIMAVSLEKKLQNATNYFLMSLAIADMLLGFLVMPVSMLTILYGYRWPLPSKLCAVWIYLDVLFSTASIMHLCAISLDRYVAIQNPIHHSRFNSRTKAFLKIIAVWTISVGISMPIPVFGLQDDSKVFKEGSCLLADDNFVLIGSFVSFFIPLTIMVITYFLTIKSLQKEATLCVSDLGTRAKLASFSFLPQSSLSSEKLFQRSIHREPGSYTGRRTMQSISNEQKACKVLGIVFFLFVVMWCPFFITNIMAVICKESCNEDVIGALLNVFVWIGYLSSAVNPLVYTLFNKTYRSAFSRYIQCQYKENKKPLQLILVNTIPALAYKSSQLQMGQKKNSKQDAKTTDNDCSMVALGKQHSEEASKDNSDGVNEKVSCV
Beta-2 adrenergic receptor (Homo sapiens), sequence (P07550 whole entry, looked up): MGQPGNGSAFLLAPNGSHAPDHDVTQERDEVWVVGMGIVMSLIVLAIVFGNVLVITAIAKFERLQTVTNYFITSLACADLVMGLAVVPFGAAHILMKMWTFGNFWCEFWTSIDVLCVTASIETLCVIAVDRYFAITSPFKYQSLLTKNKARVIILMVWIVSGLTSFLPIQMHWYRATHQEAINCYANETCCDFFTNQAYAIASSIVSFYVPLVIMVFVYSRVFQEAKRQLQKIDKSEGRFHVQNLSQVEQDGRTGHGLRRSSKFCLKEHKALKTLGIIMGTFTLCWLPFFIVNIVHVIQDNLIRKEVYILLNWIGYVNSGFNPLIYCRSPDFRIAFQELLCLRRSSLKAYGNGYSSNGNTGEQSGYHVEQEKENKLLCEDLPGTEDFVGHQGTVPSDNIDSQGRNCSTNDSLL
D(2) dopamine receptor (Homo sapiens), sequence (P14416 whole entry, looked up): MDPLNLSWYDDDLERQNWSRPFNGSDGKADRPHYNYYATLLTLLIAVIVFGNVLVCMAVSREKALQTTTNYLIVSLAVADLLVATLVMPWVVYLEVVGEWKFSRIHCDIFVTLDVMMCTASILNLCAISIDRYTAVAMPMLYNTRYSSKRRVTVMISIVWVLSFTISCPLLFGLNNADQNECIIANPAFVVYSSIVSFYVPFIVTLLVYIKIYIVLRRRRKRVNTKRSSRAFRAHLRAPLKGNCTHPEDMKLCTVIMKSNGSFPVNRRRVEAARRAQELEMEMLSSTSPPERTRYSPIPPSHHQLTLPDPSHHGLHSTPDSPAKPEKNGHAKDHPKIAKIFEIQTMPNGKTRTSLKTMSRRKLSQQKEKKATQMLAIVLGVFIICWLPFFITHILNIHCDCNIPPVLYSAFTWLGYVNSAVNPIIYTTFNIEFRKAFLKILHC
Muscarinic acetylcholine receptor M1 (Homo sapiens), sequence (P11229 whole entry, looked up): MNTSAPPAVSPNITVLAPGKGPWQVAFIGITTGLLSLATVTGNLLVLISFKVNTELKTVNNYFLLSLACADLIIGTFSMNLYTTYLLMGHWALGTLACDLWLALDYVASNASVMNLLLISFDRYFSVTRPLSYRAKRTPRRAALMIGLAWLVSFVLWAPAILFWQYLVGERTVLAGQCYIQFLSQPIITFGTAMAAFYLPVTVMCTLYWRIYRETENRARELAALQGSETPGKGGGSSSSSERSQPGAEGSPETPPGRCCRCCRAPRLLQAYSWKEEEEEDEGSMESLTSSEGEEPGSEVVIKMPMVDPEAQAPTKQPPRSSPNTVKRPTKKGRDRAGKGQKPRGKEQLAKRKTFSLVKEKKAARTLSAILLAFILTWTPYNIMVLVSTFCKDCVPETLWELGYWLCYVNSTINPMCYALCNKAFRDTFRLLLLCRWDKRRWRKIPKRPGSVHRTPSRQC
Gonadotropin-releasing hormone receptor (Homo sapiens), sequence (P30968 whole entry, looked up): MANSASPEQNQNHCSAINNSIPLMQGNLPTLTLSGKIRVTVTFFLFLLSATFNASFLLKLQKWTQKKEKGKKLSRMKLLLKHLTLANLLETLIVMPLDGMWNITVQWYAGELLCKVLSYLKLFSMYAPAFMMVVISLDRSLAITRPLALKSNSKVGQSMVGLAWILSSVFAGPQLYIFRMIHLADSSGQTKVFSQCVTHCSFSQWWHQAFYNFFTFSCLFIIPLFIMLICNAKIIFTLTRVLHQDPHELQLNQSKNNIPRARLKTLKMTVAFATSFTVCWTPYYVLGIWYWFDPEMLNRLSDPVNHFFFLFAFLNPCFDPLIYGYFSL

COc1ccc(Cc2cnc(N)nc2N)cc1OC
not listed: [18]
inactive: all other assays above

CN(C)CCCO[C@@H]1[C@H]2OC(C)(C)O[C@H]2O[C@@H]1C(O)CO (stereo not given in full)
not listed: [18]
inactive: all other assays above

Cc1cccc(C)c1NC(=O)CN(CC(=O)O)CC(=O)O
not listed: [15] | [18]
inactive: all other assays above

CC(C)(C)OC(=O)c1ccc(O)cc1
active: [2] 61.1 µM
not listed: [18]
inactive: all other assays above

O=[N+]([O-])c1nccn1CO[C@@H](CO)[C@H](O)CO
not listed: [14]
inactive: all other assays above

C1COCO1
not listed: [13]
inactive: all other assays above

O=C(Cl)c1cccc([N+](=O)[O-])c1
not listed: [14] | [15] | [17]
inactive: all other assays above

CCCCCCCCCCCCCCC
not listed: [15] | [18]
inactive: all other assays above

CCCCCCCC/C=C\CCCCCCCCO
active: [14] 54.4 µM
not listed: [15] | [18]
inactive: all other assays above

C=C(C)C(=O)OCCO
not listed: [12] | [15]
inactive: all other assays above

CC(=O)c1ccc([N+](=O)[O-])cc1
not listed: [12]
inactive: all other assays above

CCCCCCCC/C=C\CCCCCCCC(=O)OCC
not listed: [12] | [15]
inactive: all other assays above

O=C1CCCCCCCCCCCC(=O)OCCO1
active: [10] 5.49 µM
not listed: [13] | [18]
inactive: all other assays above

N#CCCN(CCO)CCO
not listed: [12] | [14]
inactive: all other assays above

CCOCC(C)O (stereo not given)
not listed: [12]
inactive: all other assays above

CCCCCC/C=C/C=O
not listed: [13] | [18]
inactive: all other assays above

CCC/C=C(\C=O)CC
not listed: [11]
inactive: all other assays above

O=[N+]([O-])c1ccc(Cl)cc1Cl
not listed: [11]
inactive: all other assays above

OC/C(Br)=C(\Br)CO
not listed: [12] | [15] | [18]
inactive: all other assays above

CC(C)NCC(O)c1cc(O)cc(O)c1 (stereo not given)
not listed: [13] | [15] | [18]
inactive: all other assays above

C[C@@H](O)[C@H]1C(=O)N2C(C(=O)O)=C(S[C@@H]3CN[C@H](CNS(N)(=O)=O)C3)[C@H](C)[C@H]12
not listed: [13] | [14] | [15] | [16] | [18]
inactive: all other assays above

CCN(CC)C(=O)c1ccc(O)c(OC)c1
not listed: [12] | [15] | [17]
inactive: all other assays above

CN(C)CCOC(=O)C(c1ccccc1)C1(O)CCCC1 (stereo not given)
not listed: [11] | [15]
inactive: all other assays above

CC(C)C(=O)OCCc1ccccc1
not listed: [12]
inactive: all other assays above

O=C(NN1CCCC1)NS(=O)(=O)c1ccc(Cl)cc1
not listed: [12] | [17]
inactive: all other assays above

C=CCCC(=O)O
not listed: [12] | [15] | [17] | [18]
inactive: all other assays above

CCOc1ccc(NC(=O)CC(C)=O)cc1
not listed: [12] | [15] | [17] | [18]
inactive: all other assays above

CC(C)(CO)[N+](=O)[O-]
not listed: [11]
inactive: all other assays above

COCCCOCCCOC
not listed: [12] | [16]
inactive: all other assays above

CN(C)CCN(C)CCO
active: [9] 9.4 µM
not listed: [11]
inactive: all other assays above

SCCOCCOCCS
not listed: [12] | [15] | [18]
inactive: all other assays above

CC[N+](CC)(CC)CCOC(=O)C(C1CCCC1)C1CCCC1
active: [11] 0.0016 µM
not listed: [13] | [16] | [18]
inactive: all other assays above

CCCCN1C(=O)c2ccccc2C1=O
not listed: [12] | [14] | [15] | [18]
inactive: all other assays above
